Measurements from the supplement of paper PMC9694430.

Experiments:
Test in all cases: thermal shift delta Tm vs DMSO control; higher = stronger stabilization (binding)
Settings in all cases: 12.5 µM; protein concentration 2 µM
LOC_OS01G01410-cb001 = tested on: LOC_OS01G01410-cb001
Procedure, shortened: (§1)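 Thermal shift values come from differential scanning fluorimetry on purified rice kinase domains made in E. coli, with melting temperatures obtained from Boltzmann fits. Samples of 19.5 μl held 2 μM kinase, 100 mM potassium phosphate pH 7.5, 150 mM NaCl, 10% glycerol, 5 × SYPRO Orange and compound in DMSO, and were heated from 25°C to 95°C at 0.05°C/s. Each shift is a triplicate mean relative to the DMSO-only protein sample.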

LOC_OS01G02750-cb003 = tested on: LOC_OS01G02750-cb003
Procedure, shortened: as §1

LOC_OS01G10900-cb004 = tested on: LOC_OS01G10900-cb004
Procedure, shortened: as §1

LOC_OS01G13800-cb001 = tested on: LOC_OS01G13800-cb001
Procedure, shortened: as §1

LOC_OS01G14860-cb001 = tested on: LOC_OS01G14860-cb001
Procedure, shortened: as §1

LOC_OS01G21960-cb002 = tested on: LOC_OS01G21960-cb002
Procedure, shortened: as §1

LOC_OS01G39600-cb002 = tested on: LOC_OS01G39600-cb002
Procedure, shortened: as §1

LOC_OS01G48390-cb002 = tested on: LOC_OS01G48390-cb002
Procedure, shortened: as §1

LOC_OS01G51400-cb002 = tested on: LOC_OS01G51400-cb002
Procedure, shortened: as §1

LOC_OS01G52050-cb004 = tested on: T1, LOC_OS01G52050-cb004
T1 sequence (whole entry): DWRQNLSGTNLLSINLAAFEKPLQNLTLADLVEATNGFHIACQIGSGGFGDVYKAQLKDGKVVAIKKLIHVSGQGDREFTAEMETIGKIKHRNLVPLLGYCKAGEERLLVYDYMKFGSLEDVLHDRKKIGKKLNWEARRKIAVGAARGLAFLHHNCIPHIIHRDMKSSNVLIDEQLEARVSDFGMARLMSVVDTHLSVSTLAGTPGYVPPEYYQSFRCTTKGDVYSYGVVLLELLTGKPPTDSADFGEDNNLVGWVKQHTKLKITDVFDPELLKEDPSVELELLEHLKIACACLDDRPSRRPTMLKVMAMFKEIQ
Procedure, shortened: as §1
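Further: purified Escherichia coli-expressed rice kinase domain construct.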

SMILES	thermal shift delta Tm (LOC_OS01G01410-cb001)	thermal shift delta Tm (LOC_OS01G02750-cb003)	thermal shift delta Tm (LOC_OS01G10900-cb004)	thermal shift delta Tm (LOC_OS01G13800-cb001)	thermal shift delta Tm (LOC_OS01G14860-cb001)	thermal shift delta Tm (LOC_OS01G21960-cb002)	thermal shift delta Tm (LOC_OS01G39600-cb002)	thermal shift delta Tm (LOC_OS01G48390-cb002)	thermal shift delta Tm (LOC_OS01G51400-cb002)	thermal shift delta Tm (LOC_OS01G52050-cb004)
Cn1cnc2c(F)c(Nc3ccc(Br)cc3Cl)c(C(=O)NOCCO)cc21 [Selumetinib (AZD6244)]	0.81 °C	-0.16 °C	0.43 °C	0.45 °C	0.22 °C	0.07 °C	0.25 °C	1.04 °C	0.36 °C	0.08 °C
O=S(=O)(NCCNC/C=C/c1ccc(Br)cc1)c1cccc2cnccc12	0.28 °C	0.92 °C	3.17 °C	0.66 °C	0.58 °C	1.16 °C	0.27 °C	1.8 °C	0.23 °C	0.48 °C
CO[C@H]1C[C@@H]2CC[C@@H](C)[C@@](O)(O2)C(=O)C(=O)N2CCCC[C@H]2C(=O)O[C@H]([C@H](C)C[C@@H]2CC[C@@H](OP(C)(C)=O)[C@H](OC)C2)CC(=O)[C@H](C)/C=C(\C)[C@@H](O)[C@@H](OC)C(=O)[C@H](C)C[C@H](C)/C=C/C=C/C=C/1C [Ridaforolimus (Deforolimus, MK-8669)]	0.73 °C	-1.9 °C	0.47 °C	0.18 °C	0.16 °C	0.07 °C	-0.26 °C	0.54 °C	-0.09 °C	0.11 °C
N#Cc1c(O)c2c(-c3ccc(-c4ccccc4O)cc3)csc2[nH]c1=O	0.93 °C	1.74 °C	0.92 °C	1.23 °C	0.8 °C	1.72 °C	0.7 °C	0.95 °C	0.44 °C	0.93 °C
COc1cc(Nc2c(C#N)cnc3cc(OCCCN4CCN(C)CC4)c(OC)cc23)c(Cl)cc1Cl [Bosutinib (SKI-606)]	0.89 °C	0.44 °C	-0.3 °C	0.52 °C	0.06 °C	-0.08 °C	-0.04 °C	0.05 °C	-0.09 °C	0.17 °C
C[C@@H]1COCCN1c1cc(C2([S@](C)(=N)=O)CC2)nc(-c2cc[nH]c3nccc2-3)n1	0.28 °C	0.13 °C	-0.04 °C	0.31 °C	-0.19 °C	-0.02 °C	-0.99 °C	-0.04 °C	-0.01 °C	-0.09 °C
CN1CCN(S(=O)(=O)c2ccc(-c3cnc(N)c(C(=O)Nc4cccnc4)n3)cc2)CC1	4.52 °C	1.3 °C	0.3 °C	0.58 °C	7.62 °C	1.87 °C	0.71 °C	0.96 °C	-0.02 °C	1.17 °C
CCCCNc1ncc(C(=O)NCc2ccc(-n3ccnc3)cc2)c(NC2CCC(O)CC2)n1 (stereo not given)	3.78 °C	2.44 °C	0.58 °C	-0.06 °C	4.73 °C	1.72 °C	2.74 °C	2.96 °C	0.43 °C	7.56 °C
Cc1cc([C@@H](C)Nc2ccccc2C(=O)O)c2nc(N3CCOCC3)cc(=O)n2c1	0.29 °C	1.55 °C	0.27 °C	0.31 °C	0.56 °C	1.03 °C	0.03 °C	0.29 °C	0.07 °C	0.43 °C
COc1ccc2[nH]cc(/C=C3\C(=O)Nc4ccc(NC(=O)CCN5CCCCC5)cc43)c2c1	0.24 °C	1.49 °C	0.91 °C	1.6 °C	2.18 °C	1.64 °C	0.22 °C	0.82 °C	0.58 °C	0.72 °C
C=CC(=O)Nc1cccc(Nc2nc(Nc3ccc(Oc4ccnc(C(=O)NC)c4)cc3)ncc2F)c1	4.52 °C	1.34 °C	1.05 °C	0.7 °C	4.66 °C	2.14 °C	1.74 °C	0.98 °C	0.31 °C	3.1 °C
NC[C@@](O)(c1ccc(Cl)cc1)c1ccc(-c2cn[nH]c2)cc1	0.04 °C	1.13 °C	0.24 °C	0.5 °C	0.53 °C	1.22 °C	-0.16 °C	1.06 °C	0.36 °C	0.51 °C
Cc1ccc(-n2nc(C(C)(C)C)cc2NC(=O)NCc2cc(F)ccc2Oc2ccc3c(cnn3CCO)c2)cc1 [Pexmetinib (ARRY-614)]	0.56 °C	1.41 °C	0.65 °C	-0.01 °C	0.85 °C	1.27 °C	0.75 °C	1.8 °C	0.36 °C	1.87 °C
COc1cc2c(c(OC)c1OC)-c1c(cc3c(c1OC)OCO3)CC(C)C(C)C2 (stereo not given) [Schisandrin B (Sch B)]	0.01 °C	-0.07 °C	0.21 °C	-0.06 °C	0.19 °C	0.19 °C	-3.57 °C	0.18 °C	0.24 °C	-0.05 °C
C=CC(=O)Nc1cccc(Nc2nc(Nc3ccc(OCCOC)cc3)ncc2F)c1	3.05 °C	0.97 °C	1.01 °C	-0.85 °C	3.77 °C	2.29 °C	-1.51 °C	1.44 °C	0.59 °C	3.59 °C
CC(C)c1cnn2c(NCc3ccccc3-n3cccn3)nc(OC3CCCNC3)nc12 (stereo not given)	0 °C	1.24 °C	0.29 °C	0.99 °C	0.39 °C	1.47 °C	-0.1 °C	0.28 °C	0.35 °C	0.43 °C
O=C1NC(=O)/C(=C/c2ccc(-c3ccc(F)cc3O)o2)S1	3.59 °C	5.21 °C	2.81 °C	2.09 °C	4.25 °C	2.37 °C	7.64 °C	3.1 °C	3.89 °C	8.12 °C
CCCCCCCCCC(=O)CC(O)S(=O)(=O)O (stereo not given) [Sodium Houttuyfonate]	0.56 °C	-0.18 °C	3.08 °C	0.69 °C	0.44 °C	0.8 °C	-0.35 °C	0.2 °C	0.12 °C	0.07 °C
CCCNC(=O)Nc1ccc(Oc2ncnc3cc(OC)c(OC)cc23)cc1Cl	0.04 °C	0.33 °C	-0.21 °C	-0.35 °C	-0.27 °C	0.37 °C	0.76 °C	0.53 °C	-0.13 °C	1.02 °C
